Among the data in PubChem BioAssay AID1069 (NMMLSC, 2008) are side scatter shift values, retold here.

This experiment in a line: LNCaP granularity increase inducers, single-point recheck – cell-based, side scatter shift, flow cytometry, confirmation (AID 1069).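 Also: LNCaP human prostate cancer cells in low-serum medium with charcoal-stripped FBS; percent of cells with raised granularity gated so DMSO controls show 10%.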 As to conditions: LNCaP differentiation, 4 d, stronger effect = higher value.

Active and inactive are the calls of the source.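 The calls were made as follows: active = high combined rank on largest and smallest cell-count-weighted shift across three tests, rank score above 45, floors 50 and 25 (some results past the limit were not filed as active); inactive = the rest.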

`CS(=O)(=O)c1nc(-c2cccs2)cc(C(F)(F)F)n1`: the side scatter shift runs as follows: (at 100 µM) 52.8% (inactive); (side scatter shift, at 10 µM) 15.6%.
As for `COc1ccc(OC)c(CNC(=O)CCNC(=O)Cn2ccc3ccccc3c2=O)c1`, the side scatter shift (at 100 µM) is 12.7% (inactive) and the side scatter shift (side scatter shift, at 10 µM) came to 7.3%.
The corresponding values for `CCc1ccc(-c2nc(CN3CCC(C(=O)NCCN(CC)c4ccccc4)CC3)c(C)o2)cc1` are 50% (inactive) and 24.1%.
For the molecule `COc1ccc(-c2cc3c(=O)n(CC(=O)NC4CCN(Cc5ccccc5)CC4)ncn3n2)cc1`, the side scatter shift was 36.1% (inactive) (at 100 µM) and 5.5% (side scatter shift, at 10 µM).
Take `CCN1C=C(Cc2cccs2)C2=C(C1)C(c1cccs1)C(C#N)=C(N)O2` (stereo unspecified): the side scatter shift was 20% (inactive) (at 100 µM) and 5.2% (side scatter shift, at 10 µM).
For `O=C(NCCCN1CCN(c2cccc(Cl)c2)CC1)c1ccc(N2CCCC2=O)cc1`, in that order: 7.7% (inactive) and 10.1%.
With `CCOC(=O)C1CCN(S(=O)(=O)c2ccc(-c3nc4ccccc4s3)s2)CC1`, the side scatter shift (at 100 µM) is 25.7% (inactive) and the side scatter shift (side scatter shift, at 10 µM) is 7.85%.
For `CCN(CC)CCCNc1oc(-c2cccc(Cl)c2)nc1C#N`, in that order: 21.9% (inactive) and 32.5%.
Turning to `COc1ccc(S(=O)(=O)Nc2ccc(F)c(Cl)c2)cc1OC`, the side scatter shift is, setting by setting: (at 100 µM) 44.4% (inactive); (side scatter shift, at 10 µM) 6.75%.
For `Cc1cc(C)nc(N2CCC(C(=O)Nc3ccc(Oc4ccccc4)cc3)CC2)n1`, in that order: 44.1% (inactive) and 3.05%.
The corresponding values for `CCOC(=O)C1CCN(c2nc3ccccc3nc2C(C#N)C(=O)OCCOC)CC1` (stereo unspecified) are 11.8% (inactive) and 3.1%.
For `Cc1oc(-c2ccc(Cl)cc2)nc1CN1CCCC(C(=O)NCc2cccnc2)C1` (stereo unspecified), in that order: 25% (inactive) and 7.2%.
`CC(C)(C)c1ccc(C(O)CCCN2CCC(C(O)(c3ccccc3)c3ccccc3)CC2)cc1` (stereo unspecified): the side scatter shift was 16.7% (inactive) (at 100 µM) and 14.8% (side scatter shift, at 10 µM).
For the molecule `Cc1ccccc1-c1nc(CN2CCC(C(=O)N3CCC(C(N)=O)CC3)CC2)c(C)o1`, the side scatter shift is, setting by setting: (at 100 µM) 12% (inactive); (side scatter shift, at 10 µM) 10.9%.
For `COc1ccc(N2CCN(CCCNC(=O)CC3Oc4ccc(C)cc4NC3=O)CC2)cc1` (stereo unspecified), the side scatter shift is 50% (active) (at 100 µM) and 9.05% (side scatter shift, at 10 µM).
For `CN1CCN(CC(=O)Nc2ccc(Cl)cc2Cl)CC1`, in that order: 23.1% (inactive) and 6.1%.
On to `CC(C)(O)c1cn(-c2nonc2N)nn1`, for which the side scatter shift is 10.4% (inactive) (at 100 µM) and 5.4% (side scatter shift, at 10 µM).
The corresponding values for `Cn1nc(-c2ccc(Cl)cc2)c2cc(C(=O)NCCCN3CCOCC3)sc21` are 63.6% (active) and 27.4%.
For `Cc1ccccc1OCc1nc(-c2ccc(NC(=O)c3ccc4c(c3)OCO4)cc2)no1`, in that order: 32.3% (inactive) and 4.6%.
Turning to `Cc1ccc(-c2noc(CCC(=O)NCCCN3CCN(c4ccc(F)cc4)CC3)n2)cc1`, the side scatter shift (at 100 µM) was 0% (inactive) and the side scatter shift (side scatter shift, at 10 µM) was 17.4%.
The corresponding values for `CC(C)(C)C1CCc2onc(C(=O)Nc3cnn(Cc4ccc(F)cc4)c3)c2C1` (stereo unspecified) are 25.8% (inactive) and 3.7%.
Take `Cc1ccc(C)c2[nH]c(=O)c(CN(CCN3CCCC3)C(=O)Nc3cccc(Cl)c3)cc12`: the side scatter shift was 20% (inactive) (at 100 µM) and 49.6% (side scatter shift, at 10 µM).
The corresponding values for `COc1ccc(Cc2n[nH]c(=O)c3ccccc23)cc1OC` are 5.3% (inactive) and 5.7%.
For `Cc1ccc(Oc2ccc(S(=O)(=O)N3CCOCC3)cc2C(N)=O)c(-n2nc3ccccc3n2)c1`, in that order: 20% (inactive) and 21.3%.
The corresponding values for `COc1ccc(-c2coc3c(CN4CCCCC4)c(O)c(CN4CCCCC4)c(O)c3c2=O)cc1` are 28.6% (inactive) and 3.3%.
Consider `CCOC(=O)N1CCN(C(=O)C2CCCN(Cc3nc(-c4ccc(Cl)cc4)oc3C)C2)CC1` (stereo unspecified), for which the side scatter shift runs as follows: (at 100 µM) 20% (inactive); (side scatter shift, at 10 µM) 4.15%.
The corresponding values for `CCOC(=O)C1=C(C)N=c2s/c(=C\c3ccncc3)c(=O)n2C1c1ccc2c(c1)OCO2` (stereo unspecified) are 47.1% (inactive) and 6.4%.
For `CCc1ccc(CNC(=O)CN2C(=O)COc3ccccc32)cc1`, in that order: 9% (inactive) and 5.7%.
Turning to `O=C(NCc1ccc(Cl)cc1)c1noc2c1CCCC2`, the side scatter shift reads like this: (at 100 µM) 8% (inactive); (side scatter shift, at 10 µM) 3.3%.
For `O=C(CSc1c[nH]c2ccccc12)N1CCOCC1`, in that order: 11.4% (inactive) and 4.25%.
Consider `CCc1ccc(-c2nc(CN3CCCC(C(=O)NCCc4ccc(OC)c(OC)c4)C3)c(C)o2)cc1` (stereo unspecified), for which the side scatter shift (at 100 µM) was 25% (inactive) and the side scatter shift (side scatter shift, at 10 µM) came out at 17.3%.
Consider `OCc1nc2ccccc2n1CCCOc1ccccc1`, for which the side scatter shift is 6.7% (inactive) (at 100 µM) and 5.1% (side scatter shift, at 10 µM).
For `COc1cccc(-c2cc(C(=O)N3CCN(C(c4ccccc4)c4ccccc4)CC3)no2)c1`, the side scatter shift is 9.8% (inactive) (at 100 µM) and 2.7% (side scatter shift, at 10 µM).
On to `Cn1c(=O)cc(OCC(=O)NCCCN2CCN(c3cccc(Cl)c3)CC2)c2ccccc21`, for which the side scatter shift is 20% (inactive) (at 100 µM) and 8.2% (side scatter shift, at 10 µM).
On to `COc1ccc(-c2cc(C(F)(F)F)nc(N3CCN(Cc4ccccc4)CC3)n2)cc1OC`, for which the side scatter shift is, setting by setting: (at 100 µM) 51.3% (active); (side scatter shift, at 10 µM) 5.3%.
For `CCOC(=O)c1c(-c2ccc(C)o2)csc1NC(=O)CN1CCN(CC)CC1`, in that order: 22.2% (inactive) and 8.3%.
The corresponding values for `CCCS(=O)(=O)N1CCCC(C(=O)NCCCN2CCN(c3ccccc3F)CC2)C1` (stereo unspecified) are 35.5% (inactive) and 5.95%.
The corresponding values for `Cc1ccnc(NC(=O)CCC(=O)N(CC(=O)NC2CCCCC2)c2cccc(C)c2C)c1` are 11.1% (inactive) and 6.85%.
Consider `Cc1onc(-c2ccccc2Cl)c1C(=O)N(C)C1CCCCC1`, for which the side scatter shift is 16% (inactive) (at 100 µM) and 5.1% (side scatter shift, at 10 µM).
With `COc1ccc(-c2cc(C(F)(F)F)nc(N3CCN(c4ccc(F)cc4)CC3)n2)cc1OC`, the side scatter shift was 22.3% (inactive) (at 100 µM) and 3.05% (side scatter shift, at 10 µM).
As for `CCOc1ccc(-c2cc(C(=O)NCCCN3CCN(CC)CC3)c3ccccc3n2)cc1`, the side scatter shift (at 100 µM) was 28.2% (active) and the side scatter shift (side scatter shift, at 10 µM) is 73%.
The corresponding values for `CCc1nn(C(C)C(=O)N2CCc3ccccc3C2)c(=O)c2cc3occc3n12` (stereo unspecified) are 5.5% (inactive) and 2.8%.
For `COc1ccc(CCN2CCC(Nc3nc4ccccc4n3Cc3ccc(F)cc3)CC2)cc1`, in that order: 0% (active) and 35.3%.
The corresponding values for `COc1ccc(-c2cc(C(F)(F)F)nc(N3CCN(C)CC3)n2)cc1` are 25% (inactive) and 13.6%.
For `O=C(c1ccc(COCC(F)(F)F)o1)N1CCCCCC1`, the side scatter shift runs as follows: (at 100 µM) 16.9% (inactive); (side scatter shift, at 10 µM) 4.95%.
The corresponding values for `N=c1n(CCO)c2ccccc2n1CCOc1ccc(Cl)cc1Cl` are 22.2% (inactive) and 8.75%.
For `CCN(CCCNS(=O)(=O)c1ccc2c(c1)oc(=O)n2C)c1cccc(C)c1`, in that order: 22.2% (inactive) and 4.85%.
As for `COc1ccc(-c2ccc(-c3noc(-c4ccccc4)n3)c(OC)n2)cc1`, the side scatter shift runs as follows: (at 100 µM) 56.7% (inactive); (side scatter shift, at 10 µM) 22.5%.
For `CCOc1ccc(-n2cc(C(=O)N3CCC(C)CC3)c3cc(OC)c(OC)cc3c2=O)cc1`, in that order: 16.3% (inactive) and 18.7%.
Take `O=C(O)C1CCCCC1C(=O)Nc1cnn(Cc2ccccc2)c1` (stereo unspecified): the side scatter shift reads like this: (at 100 µM) 19% (inactive); (side scatter shift, at 10 µM) 5.15%.
For `Cc1oc(-c2ccccc2F)nc1CN1CCC(C(=O)NC2CC2)CC1`, the side scatter shift reads like this: (at 100 µM) 13.5% (inactive); (side scatter shift, at 10 µM) 2.4%.
Regarding `Cc1ccc(-n2c(SCC(=O)Nc3nccs3)nc3c(c2=O)SCC3)cc1`, the side scatter shift by setting is: (at 100 µM) 16.9% (inactive); (side scatter shift, at 10 µM) 9.7%.
The corresponding values for `Cc1oc(-c2cccc(Cl)c2)nc1CN1CCCC(C(=O)NC(C)c2ccc3c(c2)OCCO3)C1` (stereo unspecified) are 0% (inactive) and 1.65%.
The corresponding values for `COc1ccc(N2CCN(CCCNC(=O)CCCn3c(=O)[nH]c4ccsc4c3=O)CC2)cc1` are 7.7% (inactive) and 20.6%.
The corresponding values for `CCN1CCCC1CNC(=O)c1cc2c(-c3ccc(Cl)cc3)nn(C)c2s1` (stereo unspecified) are 35.7% (active) and 56.7%.
Turning to `Cc1cc(N2CCN(C)CC2)nc2ccc(NC(=O)c3ccc4c(c3)OCO4)cc12`, the side scatter shift by setting is: (at 100 µM) 71.9% (active); (side scatter shift, at 10 µM) 24.6%.
The corresponding values for `Oc1ccccc1CNc1nc2ccccc2n1CCN1CCCCC1` are 22.7% (inactive) and 12.2%.
For `COC(=O)Nc1sc2c(c1C(N)=O)CCCCCC2`, in that order: 10% (inactive) and 5.65%.
For `O=C(Nc1cccc(Cl)c1)N1CCN(Cc2ccccc2)CC1`, in that order: 7.1% (inactive) and 10.2%.
Take `Cc1cc2c(=O)n(CC(=O)N3CCN(c4ccccc4)CC3)cnc2s1`: the side scatter shift by setting is: (at 100 µM) 30.4% (inactive); (side scatter shift, at 10 µM) 5.8%.
On to `Cc1oc(-c2cccc(Cl)c2)nc1CN1CCC(C(=O)NCc2ccco2)CC1`, for which the side scatter shift by setting is: (at 100 µM) 35% (inactive); (side scatter shift, at 10 µM) 6.2%.
As to `CCc1ccc(-c2nc(CN3CCC(C(=O)NCc4ccco4)CC3)c(C)o2)cc1`, the side scatter shift by setting is: (at 100 µM) 20% (inactive); (side scatter shift, at 10 µM) 16.5%.
The corresponding values for `Cc1cc(NC(=O)CSc2nnc(C3CC3)n2C)no1` are 11.6% (inactive) and 9.3%.
The corresponding values for `COc1ccc(Nc2nc(N)nc(CN3CCC(Cc4ccccc4)CC3)n2)cc1` are 16.7% (inactive) and 33.3%.
For `CCS(=O)(=O)N1CCC(C(=O)NCCCN2CCN(c3ccccc3F)CC2)CC1`, in that order: 13.3% (inactive) and 12.6%.
`COc1ccc(CCNC(=O)C2CCN(Cc3nc(-c4cccc(Cl)c4)oc3C)CC2)cc1OC`: the side scatter shift reads like this: (at 100 µM) 20% (inactive); (side scatter shift, at 10 µM) 12.2%.
Take `Cc1ccc2[nH]c(=O)c3cc(C(=O)N(C)Cc4ccco4)sc3c2c1`: the side scatter shift by setting is: (at 100 µM) 4.2% (inactive); (side scatter shift, at 10 µM) 11.1%.
The corresponding values for `Cc1cccc(-c2nc(CN3CCCC(C(=O)NC4CCCCCC4)C3)c(C)o2)c1` (stereo unspecified) are 41.2% (inactive) and 10.8%.
For `CCN(CCNC(=O)C1CCN(Cc2nc(-c3cccc(Cl)c3)oc2C)CC1)c1ccccc1`, in that order: 66.7% (inactive) and 31.2%.
For `CCCNC(=O)C1CN(S(=O)(=O)c2ccccc2)CCN1S(=O)(=O)c1ccccc1` (stereo unspecified), in that order: 13.3% (inactive) and 8%.
As for `Cc1oc(-c2ccccc2F)nc1CN1CCC(C(=O)NCc2cccs2)CC1`, the side scatter shift was 39.3% (inactive) (at 100 µM) and 6.3% (side scatter shift, at 10 µM).
For `COc1ccc(-c2oc3ncn(CCN4CCOCC4)c(=N)c3c2-c2ccc(OC)cc2)cc1`, in that order: 42.3% (inactive) and 19.7%.
With `Cc1ccccc1CS(=O)(=O)CCC(=O)NCCCN1CCN(c2ccccc2F)CC1`, the side scatter shift (at 100 µM) was 56.5% (active) and the side scatter shift (side scatter shift, at 10 µM) stood at 6.05%.
For `COc1ccc(/C=N/c2nc3ccccc3n2C)cc1OC`, in that order: 10% (inactive) and 6.6%.
On to `COc1ccc(-c2nc(CN3CCC(C(=O)N4CCc5ccccc54)CC3)c(C)o2)cc1OC`, for which the side scatter shift (at 100 µM) was 12.5% (inactive) and the side scatter shift (side scatter shift, at 10 µM) was determined as 2.7%.
As for `Cn1c(C(=O)NCCCN2CCN(c3ccccc3F)CC2)cc2c(=O)n(C)c3ccccc3c21`, the side scatter shift was 20% (inactive) (at 100 µM) and 7.65% (side scatter shift, at 10 µM).
The corresponding values for `O=C(CN1CCN(Cc2ccc3c(c2)OCO3)CC1)N1CCc2[nH]c3ccc(F)cc3c2C1` are 20.8% (inactive) and 7.3%.
The corresponding values for `O=C(CCCCCn1c(=O)[nH]c2ccccc2c1=O)NCCCN1CCN(c2ccccc2F)CC1` are 27.8% (inactive) and 3%.
